PubChem BioAssay (NCATS)
Inconclusive results are not listed. The source made the active and inactive calls. Unless noted, the call rests on the fitted dose curve; in most records, active means well fitted curve in the direction sought with a large enough effect; inconclusive means small, poorly fitted or top-dose-only effect, or another doubt; inactive means no such curve, though single readings can be large; an effect the other way counts as inactive or inconclusive.

Columns and labels:
[1] = Cell Viability - MRC5 (AID 434; calls by dose curve;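 further: potency means the concentration at half of the fitted maximal effect; cells exposed to compound for 40 hours at 37 °C; potency reflects cytotoxicity seen as loss of intracellular ATP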); settings: MRC5 lung fibroblast viability, qHTS
Procedure, shortened: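 ATP luminescence read-out (CellTiter-Glo, 20 min RT) after 40 hr, 37 °C compound exposure of 1500 MRC5 cells/well. Data normalized to DMSO (basal) and 100 uM tamoxifen (100% inhibition); AC50 from standard Hill equation.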

[2] = Cell Viability - LYMP2-001 (AID 921); settings: LYMP2-001 lymphoblastoid cell viability; series mostly up to 92.2 µM;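 further: 0% = DMSO only and full inhibition = tetraoctylammonium bromide control wells; nearly all actives have a fitted effect of over 70% in size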
Procedure, shortened: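 qHTS, 1536-well; lymphoblastoid cells, 24 hr compound, 37 C; ATP by CellTiter-Glo, 30 min RT; luminescence; Hill-fit AC50.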

[3] = MultiTox-Fluor Cytotoxicity Assay - LYMP1-001 - Live Cells (AID 947); settings: LYMP1-001 lymphoblastoid cells, live-cell protease fluorescence viability; series mostly up to 92.2 µM;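 further: 0% = DMSO only and full inhibition = tetraoctylammonium bromide control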
[4] = MultiTox-Fluor Cytotoxicity Assay - LYMP1-003 - Dead Cells (AID 961); settings: LYMP1-003 lymphoblastoid cells, dead-cell protease fluorescence; series mostly up to 92.2 µM;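 further: 0% = DMSO and 100% = tetraoctylammonium bromide; nearly all actives have a fitted effect of over 70% in size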
Procedure, shortened: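 Human lymphoblastoid LYMP1-003 cells (2500/well) were treated with compounds for 16 hr at 37 C in complete medium. Dead-cell protease release was read by bis-AAF-R110 fluorescence (Ex/Em 485/520). AC50 came from Hill fits, normalized to DMSO and 15 uM tetraoctylammonium bromide.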

[5] = MultiTox-Fluor Cytotoxicity Assay - LYMP1-003 - Live Cells (AID 962); settings: LYMP1-003 lymphoblastoid cells, MultiTox-Fluor live-cell protease fluorescence; series mostly up to 92.2 µM;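 further: cells exposed to compound for 16 hours at 37 °C; 0% = DMSO only and full loss = 92 µM tetraoctylammonium bromide; cytotoxic hits lower the live-cell protease signal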
Procedure, shortened: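 Readout: live-cell fluorescence (Ex/Em=405/510) from GF-AFC cleavage after 60 min MultiTox-Fluor reagent at room temperature. Lymphoblastoid LYMP1-003 cells, 16 hr compound treatment, 37 C. Concentration-response fitted to standard Hill equation for AC50.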

[6] = Cell Viability - LYMP1-003 - Assay at 40 hr (AID 964); settings: LYMP1-003 lymphoblastoid viability; series mostly up to 92.2 µM; further: on the % scale 0 is the no-effect control and ±100 the full control effect; nearly all actives have a fitted effect of over 60% in size
Procedure, shortened: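 LYMP1-003 lymphoblastoid cells, 2500/well; 5 hr preincubation, 40 hr compound exposure, 37 C; CellTiter-Glo 30 min RT; luminescence; Hill-fit AC50. Positive control tetraoctylammonium bromide.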

[7] = Cell Viability - LYMP2-011 (AID 969); settings: LYMP2-011 lymphoblastoid cells viability; series mostly up to 92.2 µM;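 further: cells exposed to compound for 24 hours; 0% = DMSO only and full inhibition = 92 µM tetraoctylammonium bromide; nearly all actives have a fitted effect of over 60% in size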
Procedure, shortened: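 Luminescent ATP read-out (CellTiter-Glo, 30 min RT) after 24 hr compound exposure at 37 C in human lymphoblastoid cells, 2500 cells/well. Decreasing ATP indicates cytotoxicity; AC50 from standard Hill fit.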

[8] = Cell Viability - LYMP2-013 (AID 970); settings: LYMP2-013 lymphoblastoid cells viability; series mostly up to 92.2 µM;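 further: 0% = DMSO only and full inhibition = tetraoctylammonium bromide control; nearly all actives have a fitted effect of over 55% in size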
Procedure, shortened: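 CellTiter-Glo luminescence (cellular ATP) read after 30 min at RT. Cells: human lymphoblastoid line, 2500/well, 24 hr compound exposure at 37 C. Tetraoctylammonium bromide positive control; AC50 via standard Hill fit of qHTS titrations.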

[9] = Cell Viability - LYMP2-015 (AID 971); settings: LYMP2-015 lymphoblastoid cell viability; series mostly up to 92.2 µM;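 further: 0% = DMSO only and full effect = 92 µM tetraoctylammonium bromide; nearly all actives have a fitted effect of over 55% in size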
Procedure, shortened: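 qHTS cytotoxicity: 2500 cells/well, 5 hr 37 C, compound 24 hr 37 C, CellTiter-Glo 30 min RT, luminescence. Loss of ATP = toxicity; AC50 via standard Hill fit.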

[10] = Cell Viability - LYMP2-002 (AID 977); settings: LYMP2-002 lymphoblastoid cell viability, qHTS; series mostly up to 92.2 µM;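 further: plate controls were DMSO only for no effect and 92 µM tetraoctylammonium bromide for full effect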
Procedure, shortened: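 Human lymphoblastoid cells, 2500/well, complete medium; 5 h 37 C settle; compound 24 h 37 C; CellTiter-Glo, 30 min RT; luminescence. Decrease in ATP = cytotoxicity; AC50 via Hill equation.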

[11] = Cell Viability - LYMP2-010 (AID 981); settings: LYMP2-010 lymphoblastoid cell viability, qHTS; series mostly up to 92.2 µM;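 further: cells exposed to compound for 24 hours at 37 °C; on the % scale 0 is the no-effect control and ±100 the full control effect; nearly all actives have a fitted effect of over 55% in size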
Procedure, shortened: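 qHTS cytotoxicity, 1536-well: 2500 cells/well, 5 hr settle, 24 hr compound at 37 C, CellTiter-Glo 30 min RT, luminescence read. Decrease in ATP = toxicity; AC50 via standard Hill equation. Positive control tetraoctylammonium bromide.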

[12] = Cell Viability - LYMP2-018 (AID 985); settings: LYMP2-018 lymphoblastoid cells, viability (qHTS); series mostly up to 92.2 µM;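 further: plate controls were DMSO only for no effect and tetraoctylammonium bromide at 92 µM for full effect; nearly all actives have a fitted effect of over 50% in size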
Procedure, shortened: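 2500 cells/well; 5 hr 37 C; cmpd 24 hr 37 C, complete medium; CellTiter-Glo 30 min RT; luminescence. Tetraoctylammonium bromide positive control. AC50 via Hill fit.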

[13] = Cell Viability - LYMP2-022 (AID 987); settings: LYMP2-022 lymphoblastoid cell viability; series mostly up to 92.2 µM;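 further: 0% = DMSO alone and full effect = tetraoctylammonium bromide at 92 µM; nearly all actives have a fitted effect of over 55% in size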
Procedure, shortened: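 Luminescent ATP read-out (CellTiter-Glo, 30 min, RT) after 24 hr, 37 C compound exposure of 2500 human lymphoblastoid cells/well in complete medium. Cytotoxicity taken as concentration-dependent ATP loss; AC50 from standard Hill equation.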

[14] = target: Vitamin D3 receptor (Homo sapiens) (UniProt P11473); assay: qHTS assay for small molecule antagonists of vitamin D receptor signaling (AID 588541; calls by dose curve;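 further: receptor activated by calcitriol during compound treatment; on the % scale 0 is the no-effect control and ±100 the full control effect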); settings: HEK293T VDR-UAS-bla, beta-lactamase ratio, antagonist mode; series mostly up to 76.7 µM
Procedure, shortened: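 VDR-UAS-bla HEK293T cells in 2% charcoal-stripped FBS were stimulated with 1-alpha,25-dihydroxyvitamin D3 (3 nM final) plus compound for 16 h at 37 C. The beta-lactamase CCF4 readout was normalized to 50 nM agonist and DMSO, and Hill fits gave IC50.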

[15] = target: Vitamin D3 receptor (Homo sapiens) (UniProt P11473); assay: qHTS assay for small molecule agonists of vitamin D receptor signaling (AID 588543; calls by dose curve;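 further: 0% = DMSO basal and 100% = reference agonist control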); settings: HEK293T VDR-UAS-bla, beta-lactamase ratio, 16 h; series mostly up to 76.8 µM
Procedure, shortened: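 qHTS in agonist mode: compound titrations stimulate a VDR-driven β-lactamase reporter in HEK293T cells over 16 h at 37 °C. Response normalized to 50 nM 1α,25-dihydroxyvitamin D3 = 100%, DMSO = 0%; Hill fitting gives EC50 and maximal response.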

[16] = target: Thyroid hormone receptor beta (Homo sapiens) (UniProt P10828); assay: qHTS assay for small molecule antagonists of thyroid hormone receptor beta signaling (AID 588547; active means well fitted inhibition curve with a large enough effect in the signal ratio, with a control signal flat, not every such curve was filed as active; the % refers to the signal ratio;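 further: cells stimulated with 0.4 nM T3 agonist during compound exposure; on the % scale 0 is the no-effect control and ±100 the full control effect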); settings: TR-UAS-bla HEK293, beta-lactamase ratio, antagonist mode, 18 h
Procedure, shortened: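 TR-UAS-bla GripTite HEK293 cells in 2% charcoal/dextran FBS medium; compounds 0.59 nM to 92 uM with T3 at 0.4nM final, 18 h at 37 C. Beta-lactamase read by CCF4 fluorescence (460/530 nm); Hill fits gave IC50 and efficacy.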

[17] = qHTS assay for small molecule antagonists of the retinoid-related orphan receptor gamma (ROR-gamma) signaling pathway - cell viability counter screen (AID 720652; active means well fitted curve in the direction sought with a large enough effect in the repeat runs; an effect the other way counts as inactive or inconclusive;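 further: CHO reporter cells with doxycycline-induced ROR-gamma expression; compound exposure lasted 16 hr before ATP read; on the % scale 0 is the no-effect control and ±100 the full control effect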); settings: RORgamma reporter cell line viability counter screen; series mostly up to 92.2 µM
Procedure, shortened: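 CHO RORE-LUC/TET-ROR line, 1,000 cells/well, 37 C 5% CO2 5 hr; cpd or DMSO + doxycycline induction, 16 hr. CellTiter-Glo, 30 min RT, luminescence = ATP content.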

[18] = qHTS assay for small molecule activators of the human pregnane X receptor (PXR) signaling pathway (AID 720659; call rule not given here; further: 0% is about no effect); settings: DPX-2 HepG2 CYP3A4-luciferase, 24 h; series mostly up to 92.3 µM
[19] = target: Mitogen-activated protein kinase 10 (Mus musculus) (UniProt Q61831); assay: JNK3 AlphaScreen Assay (AID 530; active means well fitted curve in either direction with a large enough effect, not every such curve was filed as active;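 further: kinase came from lysate of stimulated human HepG2 cells; signal reports phosphorylation of biotinylated GST-cJun 1-79 at Ser73 with 10 µM ATP; on the % scale 0 is the no-effect control and ±100 the full control effect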); settings: JNK3 lysate, c-Jun phosphorylation; series mostly up to 57.1 µM
Procedure, shortened: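 HepG2 lysate (IL-1b/TNFa pre-activated) + biotin-GST-cJun 1-79 + anti-pSer73 cJun; cpd titration, 15 min RT; ATP 10 uM start; Tris pH 7.6, MgCl2, DTT, vanadate; beads in EDTA buffer; AlphaScreen.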

[20] = Cell Viability - LYMP2-021 (AID 974); settings: LYMP2-021 lymphoblastoid cells viability; series mostly up to 92.2 µM
Procedure, shortened: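 ATP luminescence (CellTiter-Glo, 30 min RT) after 24 h compound exposure at 37 C; 2500 human lymphoblastoid cells/well, 5 h settle beforehand. Cytotoxicity = concentration-dependent ATP drop, AC50 by Hill fit.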

Thyroid hormone receptor beta (Homo sapiens), sequence (P10828 whole entry, looked up): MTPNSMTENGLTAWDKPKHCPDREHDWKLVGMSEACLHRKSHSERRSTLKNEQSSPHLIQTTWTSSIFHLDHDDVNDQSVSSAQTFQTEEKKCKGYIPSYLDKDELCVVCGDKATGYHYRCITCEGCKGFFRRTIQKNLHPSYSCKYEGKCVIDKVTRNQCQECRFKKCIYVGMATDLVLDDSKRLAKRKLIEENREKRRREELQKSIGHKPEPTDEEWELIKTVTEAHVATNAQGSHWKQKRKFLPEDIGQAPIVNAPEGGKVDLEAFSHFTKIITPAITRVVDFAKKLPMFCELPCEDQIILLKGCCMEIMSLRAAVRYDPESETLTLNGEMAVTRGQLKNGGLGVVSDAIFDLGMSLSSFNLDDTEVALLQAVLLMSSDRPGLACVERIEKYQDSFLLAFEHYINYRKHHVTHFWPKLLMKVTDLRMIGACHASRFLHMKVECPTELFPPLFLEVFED
Vitamin D3 receptor (Homo sapiens), sequence (P11473 whole entry, looked up): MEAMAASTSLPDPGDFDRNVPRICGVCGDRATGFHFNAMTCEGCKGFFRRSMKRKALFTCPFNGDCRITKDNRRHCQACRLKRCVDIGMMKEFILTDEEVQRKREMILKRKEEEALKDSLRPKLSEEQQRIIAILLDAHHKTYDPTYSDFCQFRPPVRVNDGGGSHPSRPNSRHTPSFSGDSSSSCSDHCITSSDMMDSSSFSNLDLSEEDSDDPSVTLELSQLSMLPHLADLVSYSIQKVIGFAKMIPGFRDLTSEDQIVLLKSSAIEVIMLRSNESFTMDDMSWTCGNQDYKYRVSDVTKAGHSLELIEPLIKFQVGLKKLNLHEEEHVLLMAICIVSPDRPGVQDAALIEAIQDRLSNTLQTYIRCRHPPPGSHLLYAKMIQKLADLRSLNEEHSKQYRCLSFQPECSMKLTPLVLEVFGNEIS

CCOC(=O)CBr
inactive: Potency [1] > 92 µM | Potency [2] | outcome [3] | Potency [4] | outcome [5] | Potency [6] | Potency [7] | Potency [8] | Potency [9] | Potency [10] | Potency [11] | Potency [12] | Potency [13] | outcome [14] | outcome [15] | activity change % (negative = inhibition) [16] -6.62% | Potency [17] | outcome [18]

c1ccc(N=NNc2ccccc2)cc1
inactive: Potency [1] > 92 µM | Potency [2] | outcome [3] | outcome [5] | Potency [6] | Potency [7] | Potency [8] | Potency [9] | Potency [10] | Potency [11] | Potency [12] | Potency [13] | outcome [14] | outcome [15] | activity change % (negative = inhibition) [16] 0.0148% | Potency [17]

O=C(O)C(Br)CBr (stereo not drawn)
inactive: Potency [1] > 92 µM | Potency [19] | Potency [2] | outcome [3] | Potency [6] | Potency [7] | Potency [9] | Potency [20] | Potency [11] | Potency [13] | activity change % (negative = inhibition) [16] 10.8% | Potency [17] | outcome [18]

C1CC2OC2CC1C1CO1 (stereo not drawn)
inactive: Potency [19] | Potency [2] | Potency [4] | outcome [5] | Potency [6] | Potency [7] | Potency [20] | Potency [10] | Potency [12] | Potency [13] | outcome [14] | outcome [15] | activity change % (negative = inhibition) [16] 7.88% | Potency [17] | outcome [18]

C(CCOCC1CO1)COCC1CO1 (stereo not drawn)
inactive: Potency [19] | outcome [3] | Potency [4] | outcome [5] | Potency [7] | Potency [9] | Potency [20] | Potency [10] | outcome [14] | outcome [15] | activity change % (negative = inhibition) [16] 16.3% | Potency [17] | outcome [18]

CCOP(=S)(OCC)Oc1nc(Cl)c(Cl)cc1Cl
inactive: Potency [1] > 92 µM | Potency [2] | outcome [3] | Potency [4] | outcome [5] | Potency [7] | Potency [8] | Potency [20] | Potency [10] | Potency [12] | outcome [14] | outcome [15] | Potency [17]

Cc1cc(-c2cc(C)c(N)c(C)c2)cc(C)c1N
inactive: Potency [1] > 92 µM | Potency [2] | Potency [4] | outcome [5] | Potency [6] | Potency [7] | Potency [8] | Potency [9] | Potency [20] | Potency [11] | Potency [12] | Potency [13] | outcome [14] | outcome [15] | activity change % (negative = inhibition) [16] 5.74% | Potency [17] | outcome [18]

Oc1c(Cl)c(Cl)cc(Cl)c1Cl
inactive: Potency [1] > 92 µM | Potency [19] | Potency [2] | outcome [3] | Potency [4] | outcome [5] | Potency [6] | Potency [7] | Potency [8] | Potency [9] | Potency [20] | Potency [10] | Potency [11] | Potency [12] | Potency [13] | activity change % (negative = inhibition) [16] 23.1% | outcome [18]

CCN(N=O)C(N)=O
inactive: Potency [1] > 92 µM | Potency [2] | outcome [5] | Potency [7] | Potency [8] | Potency [9] | Potency [20] | Potency [10] | Potency [11] | Potency [12] | Potency [13] | outcome [14] | outcome [15] | activity change % (negative = inhibition) [16] 18.5% | Potency [17] | outcome [18]
